Bead autofluor = flagged as autofluorescent in microsphere protease counterscreen | actives 3.1% (n = 360,000) | AID 624483 | fluorescence intensity (test concentration not listed) | compound autofluorescence counterscreen, microsphere flow cytometry; stronger effect = higher value; in the data active = fluorescence intensity above about 16000; inconclusive = no clear call, values can overlap the other calls
BoNT A protease = BoNT/A light chain protease inhibitors, primary screen, biochemical, flow cytometry, MLPCN library; actives 0.17% (n = 360,000); Botulinum neurotoxin type A light chain protease (Clostridium botulinum A str. ATCC 3502); AID 588499, 2011; inhibition, % at 10 µM; multiplex microsphere protease substrate cleavage; note: plate controls were buffer without enzyme for full effect and enzyme alone for no effect
Anthrax LF inh2 = Bacillus anthracis LF protease inhibitors, primary screen, biochemical, multiplex microsphere, MLPCN library. Lethal factor (Bacillus anthracis), P15917. multiplex microsphere protease cleavage assay. inhibition, % at 10 µM. actives 0.12% (n = 360,000). AID 588501, 2011; note: plate controls were buffer without enzyme for full effect and enzyme alone for no effect
CCHF vOTU inh = CCHFV vOTU protease inhibitors, primary screen, biochemical, Pep-AMC substrate, fluorescence. Crimean-Congo hemorrhagic fever virus L polyprotein viral ovarian tumor (vOTU) protease …. inhibition, % at 11.5 µM. actives 0.55% (n = 370,000). AID 651958, 2012; in the data active = inhibition above about 30%; note: 0% = vehicle wells with enzyme and 100% = no enzyme wells
3CLpro inhibitor = SARS-CoV 3CLpro protease inhibitors, primary screen, biochemical, quenched FRET | AID 1706, 2009 | inhibition, % at 6 µM | recombinant SARS-CoV 3CLpro, quenched FRET peptide cleavage | Replicase polyprotein 1ab (Severe acute respiratory syndrome coronavirus), P0C6X7 | actives 0.14% (n = 290,000); in the data active = inhibition above about 12%
BoNT F protease = BoNT/F light chain protease inhibitors, primary screen, biochemical, flow cytometry, MLPCN library; Multiplex microsphere protease cleavage assay; actives 0.22% (n = 360,000); AID 588497, 2011; inhibition, % at 10 µM; in the data active = inhibition above about 35%, passing the limit was not always enough; inconclusive = no clear call, values can overlap the other calls; note: plate controls were buffer without enzyme for full effect and enzyme alone for no effect
* marks the source's active call; other numbers are inactive results. This is a sample that favours compounds with a hit; in the whole collection about 3.9% have one here. Cut-off read from the data, not from the text of the source, unless noted: active = inhibition above about 30%; inconclusive = no clear call, values can overlap the other calls; inactive = below that.

What do the screens show for `S=C(Nc1ccc(Cl)cc1)OC1CCC12CCC(c1ccccc1)CC2` (stereo not given)?
CCHF vOTU inh: 12.3

Results for CCNC(=S)NNC(=O)Nc1ccccc1 ?
Bead autofluor: 23334*; BoNT A protease: -0.4; Anthrax LF inh2: -4.7; 3CLpro inhibitor: 4.0; BoNT F protease: -0.7

How did CCN1CCN(C(=O)C2c3cc(OC)c(OC)cc3C(=O)N(C)C2c2ccc(SC)cc2)CC1 (stereo not given) do in these assays?
Bead autofluor: 22280*; BoNT A protease: inconclusive; Anthrax LF inh2: -3.0; CCHF vOTU inh: -2.0; 3CLpro inhibitor: -5.5; BoNT F protease: -12.3

Results for N/C(=N\OC(=O)C1CC1)c1ccc([N+](=O)[O-])s1 ?
Bead autofluor: 5998; BoNT A protease: -1.1; Anthrax LF inh2: -2.3; CCHF vOTU inh: -0.2; 3CLpro inhibitor: 1.4; BoNT F protease: -6.3

Results for CCc1cc2c(=O)c(-c3nc4ccccc4n3C)c(C(C)C)oc2c(CN2CCN(C)CC2)c1O ?
Bead autofluor: 20753*; BoNT A protease: -4.1; Anthrax LF inh2: -3.0; CCHF vOTU inh: -8.3; 3CLpro inhibitor: -1.2; BoNT F protease: -9.2

What do the screens show for `O=c1[nH][nH]c2c1[C@H](c1ccc(F)cc1)O[C@H](CCc1ccccc1)C2`?
Bead autofluor: 4554; BoNT A protease: -0.7; Anthrax LF inh2: 0.6; CCHF vOTU inh: 9.7; BoNT F protease: -7.9

How did CC(C)OC(=O)c1cccnc1N1CCN(c2ccc(F)cc2)CC1 do in these assays?
Bead autofluor: 23861*; BoNT A protease: -2.1; Anthrax LF inh2: -2.6; CCHF vOTU inh: 3.5; 3CLpro inhibitor: -5.1; BoNT F protease: -1.8

What do the screens show for `Cc1nc2nc(C)c(CCC(=O)NC(C)c3ccc4c(c3)OCCO4)c(C)n2n1` (stereo not given)?
Bead autofluor: 3157; BoNT A protease: 0.5; Anthrax LF inh2: 1.9; CCHF vOTU inh: 20.4; 3CLpro inhibitor: -4.2; BoNT F protease: -0.3

Results for Cc1noc(C)c1CSCC(=O)OCc1nc2ccccc2c(=O)n1CC#N ?
Bead autofluor: 21620*; BoNT A protease: 6.6; Anthrax LF inh2: 0.9; CCHF vOTU inh: -0.1; 3CLpro inhibitor: -1.3; BoNT F protease: 6.2

How did CC(C)C(=O)Nc1ccc(C(=O)NNC(=O)CCCOc2ccc(Cl)cc2Cl)cc1 do in these assays?
Bead autofluor: 24267*; BoNT A protease: inconclusive; Anthrax LF inh2: -3.1; CCHF vOTU inh: -5.6; 3CLpro inhibitor: 3.0; BoNT F protease: -3.0

How did Clc1ccc(N2CCN(c3nc4nonc4nc3N3CCSCC3)CC2)nc1 do in these assays?
Bead autofluor: 4812; BoNT A protease: -1.0; Anthrax LF inh2: -4.3; CCHF vOTU inh: -9.2; 3CLpro inhibitor: 4.8; BoNT F protease: 2.9

Results for O=c1c2cc(F)ccc2sn1-c1ccccc1 ?
Bead autofluor: 2963; BoNT A protease: 34.9*; Anthrax LF inh2: 4.4; CCHF vOTU inh: 5.2; BoNT F protease: -3.5

What do the screens show for `O=C1N(CCCN2C(=O)C3(OCCO3)c3ccccc32)c2ccccc2C12OCCO2`?
Bead autofluor: 21454*; BoNT A protease: -5.7; Anthrax LF inh2: 0.5; CCHF vOTU inh: 6.5; 3CLpro inhibitor: 0.3; BoNT F protease: -5.1

Results for COc1cccc(-c2nc(CS(=O)CC(=O)N3CCC4(CC3)OCCO4)c(C)o2)c1 (stereo not given) ?
Bead autofluor: 21075*; BoNT A protease: inconclusive; Anthrax LF inh2: 1.4; CCHF vOTU inh: -9.3; 3CLpro inhibitor: -0.2; BoNT F protease: -4.0

What do the screens show for `CC(C)c1ccc2oc(-c3ccc(NC(=O)c4ncn[nH]4)cc3)nc2c1`?
Bead autofluor: 8057; BoNT A protease: 0.5; Anthrax LF inh2: -1.9; CCHF vOTU inh: 2.1; 3CLpro inhibitor: -0.6; BoNT F protease: -2.2

Results for COC(=O)c1ccccc1NC1=C/C(=N\S(=O)(=O)c2cccs2)c2ccccc2C1=O ?
Bead autofluor: 3481; BoNT A protease: 0.0; Anthrax LF inh2: -15.4; CCHF vOTU inh: 9.2; 3CLpro inhibitor: 4.5; BoNT F protease: -7.5

Results for Cc1cc(C)cc(C(=O)NCC(=O)OCN2C(=O)c3ccccc3C2=O)c1 ?
Bead autofluor: 3512; BoNT A protease: 0.1; Anthrax LF inh2: 6.5; CCHF vOTU inh: -5.7; BoNT F protease: -11.1

Results for Cn1c(=O)c2c(nc(Sc3ncccn3)n2Cc2ccccc2Cl)n(C)c1=O ?
Bead autofluor: 18229*; BoNT A protease: 6.3; Anthrax LF inh2: -2.2; CCHF vOTU inh: 10.9; 3CLpro inhibitor: -0.7; BoNT F protease: 7.4

Screens from PubChem.
